MPTP inh: blocks calcium-induced mitochondrial swelling; isolated mouse mitochondria, Ca2+ swelling absorbance, 30 min; hit rate 1.4% among 360,000; AID 602449; inhibition, % at 10 µM;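 active = inhibition of 50% or more, scaled per plate between neutral and stimulator controls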;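 note: 0% = DMSO wells given calcium and 100% = 1 mM EGTA wells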
CSC inhib: cancer stem cell inhibition. cancer stem cell-like cells viability, luminescence. inhibition, % at 7.5 µM. hit rate 1.1% among 300,000. AID 2717; in the data active = inhibition above about 75%; tested in HMLE shEcad cells
GRIN3A LBD mod: NR3A (human) ligand-binding domain modulation. NR3A LBD differential scanning fluorimetry, Tm shift; 0% = protein alone, 100% = glycine-bound protein. Tm shift relative to glycine control, % at 25 µM. hit rate 2.5% among 340,000;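 active = melting temperature shift of at least 10% of the positive control shift, at one fixed dose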
Beta apoptosis: blocks beta cell apoptosis; AID 435005; INS-1E cytokine-induced death, ATP luminescence, 48 h; percent of positive-control rescue, neutral wells zero; protection from apoptosis, % (concentration not given with the values); hit rate 0.8% among 300,000;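 active = Every replicate reaches about 75%, or at least half do and their mean reaches it too, limit read from the data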;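 note: 0% = cytokine-treated negative control wells and 100% = positive control rescue; higher means more ATP so stronger rescue from cytokine killing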
Gli-Sufu block: antagonists of Gli-Sufu signaling. Sufu-KO-LIGHT fibroblasts, Gli luciferase reporter luminescence. inhibition, % at 5 µM. hit rate 0.74% among 340,000. AID 588413;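 active = inhibition above about 55%, limit read from the data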;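 note: 0% = DMSO-treated cells and 100% = wells with medium but no cells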
Mdm2 MdmX PPI: inhibitors of human Mdm2/MdmX interaction; AID 485346; inhibition, % at 8 µM; hit rate 3% among 330,000; SaOS-2 split-luciferase Mdm2/MdmX complementation, luminescence;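 active = inhibition of at least 50% at 8 µM in the primary screen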
Target sequence (O15151 whole entry, looked up): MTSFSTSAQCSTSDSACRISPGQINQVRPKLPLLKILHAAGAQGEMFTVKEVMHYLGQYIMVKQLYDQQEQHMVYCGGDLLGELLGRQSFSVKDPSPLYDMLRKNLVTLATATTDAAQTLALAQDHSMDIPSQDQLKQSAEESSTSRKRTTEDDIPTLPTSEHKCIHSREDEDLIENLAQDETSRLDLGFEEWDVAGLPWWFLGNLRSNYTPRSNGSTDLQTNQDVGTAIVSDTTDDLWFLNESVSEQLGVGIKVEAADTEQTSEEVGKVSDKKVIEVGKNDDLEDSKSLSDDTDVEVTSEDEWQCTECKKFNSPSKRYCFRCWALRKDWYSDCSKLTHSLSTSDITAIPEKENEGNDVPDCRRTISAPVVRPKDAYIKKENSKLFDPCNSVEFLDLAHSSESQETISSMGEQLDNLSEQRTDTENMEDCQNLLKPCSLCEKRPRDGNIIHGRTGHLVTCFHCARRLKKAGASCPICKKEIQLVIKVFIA
Target sequence (Q00987 whole entry, looked up): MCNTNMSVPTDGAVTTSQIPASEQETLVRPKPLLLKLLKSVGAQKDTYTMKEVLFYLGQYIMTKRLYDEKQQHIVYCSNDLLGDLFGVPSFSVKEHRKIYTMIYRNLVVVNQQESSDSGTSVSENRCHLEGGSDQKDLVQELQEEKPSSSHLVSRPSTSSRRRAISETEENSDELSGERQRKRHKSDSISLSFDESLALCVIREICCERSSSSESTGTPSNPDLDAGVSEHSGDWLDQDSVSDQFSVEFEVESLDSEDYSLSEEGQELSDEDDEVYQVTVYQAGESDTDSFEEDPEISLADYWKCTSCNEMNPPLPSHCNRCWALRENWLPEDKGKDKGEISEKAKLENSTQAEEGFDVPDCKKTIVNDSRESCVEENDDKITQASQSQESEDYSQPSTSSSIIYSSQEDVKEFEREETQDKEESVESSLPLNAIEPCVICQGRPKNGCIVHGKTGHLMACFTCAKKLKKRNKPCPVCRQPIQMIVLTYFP
Gli antag conf: Gli-SUFU antagonism confirmation, single concentration; shares compounds with Gli-Sufu block; Sufu-KO-LIGHT cells, Gli luciferase reporter, luminescence; inhibition, % at 5 µM; AID 602428; hit rate 40% among 2,500;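 active = mean inhibition at 5 µM reaching about 45%, limit read from the data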;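 note: plate controls were DMSO-treated cells for no effect and wells lacking cells for full effect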
SufuKO cytotox: cytotoxicity counter-screen for Gli-SUFU antagonists | shares compounds with Gli-Sufu block | Sufu-KO-LIGHT cells cytotoxicity, ATP luminescence | cytotoxicity, % at 5 µM | hit rate 32% among 2,500;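 active = mean cytotoxicity at 5 µM above about 25%, limit read from the data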;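 note: cells exposed to compound overnight for roughly 16 to 18 hours; plate controls were DMSO wells with cells for no effect and medium without cells for full effect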
Wnt3a cs: Wnt3a reporter inhibition counter-screen. shares compounds with Gli-Sufu block. Wnt-LIGHT cells, Wnt3a-driven luciferase reporter, luminescence. inhibition, % at 6.25 µM. hit rate 20% among 2,500. AID 651995;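 active = mean inhibition above about 25%, limit read from the data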
An asterisk follows results filed as active; nt = no result shown. Most compounds without a hit are left out; they make up all but 6.6% or so of the library.

SMILES	MPTP inh	CSC inhib	GRIN3A LBD mod	Beta apoptosis	Gli-Sufu block	Mdm2 MdmX PPI	Gli antag conf	SufuKO cytotox	Wnt3a cs
CCCCC(=O)Nc1cc([N+](=O)[O-])ccc1Cl	0	-17	-7	-1	92*	-11	14	11	33*
CCC(Cc1ccccc1)NC(=O)c1cc(S(=O)(=O)N2CCCCC2)c[nH]1 (stereo not drawn)	1	3	-3	-4	6	-6	nt	nt	nt
O=C(COC(=O)c1cccc(F)c1)Nc1cccnc1Cl	-1	0	-2	-3	0	27	nt	nt	nt
CN(C)CCCN1C(=O)C2CCc3[nH]c4ccccc4c3C2C1=O (stereo not drawn)	-2	-8	1	-1	51	12	13	5	-7
CC1CC(C)CN(C(=O)c2cccc(S(=O)(=O)NCc3ccccc3)c2)C1 (stereo not drawn)	-1	-7	0	-6	4	2	nt	nt	nt
Fc1ccc(Cn2nnnc2CN2CCN(C3CCCC3)CC2)cc1	-2	23	3	-3	93*	-3	18	-11	0
Cc1ccc(S(=O)(=O)CC2CSc3nc4ccccc4n32)cc1 (stereo not drawn)	25	6	-112	92*	72*	-19	70*	18	47*
CC1(C(=O)Nc2ccc3[nH]ncc3c2)CCN1C(=O)C1(c2ccccc2)CC1 (stereo not drawn)	1	nt	nt	nt	nt	nt	nt	nt	nt
CCOc1ccc(C(=O)C(CN2CCOCC2)c2ccccc2)cc1 (stereo not drawn)	1	58	-8	-4	12	nt	nt	nt	nt
CC(C)(C)OC(=O)NCc1ccc(CNC(=O)c2nc[nH]c2C(=O)NCc2ccc(CNC(=O)OC(C)(C)C)cc2)cc1	1	nt	-5	48	36	17	nt	nt	nt
CCOCCN1CCN(c2c(CC)c(C)nc3cc(-c4cc(OC)cc(OC)c4)nn23)CC1	0	-4	2	5	0	16	nt	nt	nt
O=C(NCCCn1ccnc1)/C(=C\c1cccnc1)NC(=O)c1cccc(Br)c1	0	-6	-6	3	98*	19	37	13	13
CN(c1ccccc1)c1nc(N)c([N+](=O)[O-])c(Nc2ccccc2F)n1	2	16	0	-8	-1	14	nt	nt	nt
CC(=O)N1CCCN(C(=O)c2ccc3nc(Cc4cccc(Cl)c4)oc3c2)CC1	-4	-4	2	-2	3	26	nt	nt	nt
COC(=O)c1c(NS(=O)(=O)c2ccc3ccccc3c2)sc2c1CCCC2	2	47	-3	0	1	7	nt	nt	nt
O=C(NCCN1CCC(n2c(=O)[nH]c3ccccc32)CC1)c1ccc(F)cc1F	0	nt	nt	nt	nt	nt	nt	nt	nt
O=C(Nn1c(C2CCCCC2)nc2ccccc2c1=O)c1cc(Cl)ccc1[N+](=O)[O-]	8	-2	-4	11	-6	-15	nt	nt	nt
FC(F)(F)c1cccc(NC(=S)NCc2ccccn2)c1	8	-33	-3	4	-6	-21	nt	nt	nt
CCOC(=O)[C@]12CCC=C1N(Cc1cccc3ccccc13)C(=O)[C@H](CC(=O)N1CCOCC1)C2	0	nt	nt	nt	nt	nt	nt	nt	nt
CCCS(=O)(=O)NC(=O)C1(C)CCCN(C(=O)c2ccc(OC)cc2)C1 (stereo not drawn)	0	nt	nt	nt	nt	nt	nt	nt	nt
COC(=O)CN1C(=O)COc2ccc(S(=O)(=O)N3CCOCC3)cc21	1	-11	-3	-3	-15	-5	nt	nt	nt
CCN(Cc1ccccc1)C(=O)Cn1cnc2c1c(=O)n(C)c(=O)n2C	0	-15	-8	-8	59*	-15	15	17	22
Cc1cc(C(=O)NC2CCCN(Cc3ccc(Cl)cc3)C2)n(C)n1 (stereo not drawn)	-1	-6	0	3	57*	22	19	20	-3
COc1cc(OC)c(OC)cc1/C=N/n1c(COc2ccccc2)n[nH]c1=S	-1	16	2	11	57*	10	25	18	-21
O=C(COc1ccccc1)N1CCN(c2nnc(-c3ccccc3)c3ccccc23)CC1	6	-6	-1	14	96*	-8	32	3	1
SMILES	MPTP inh	CSC inhib	GRIN3A LBD mod	Beta apoptosis	Gli-Sufu block	Mdm2 MdmX PPI	Gli antag conf	SufuKO cytotox	Wnt3a cs
O=S1(=O)CC(N2CC=CC2)CN1Cc1ccccc1 (stereo not drawn)	1	nt	nt	nt	nt	nt	nt	nt	nt
Cc1ccc(CC(=O)Nc2cccc(C(=O)Nc3c(C)n(C)n(-c4ccccc4)c3=O)c2)cc1C	1	nt	nt	nt	nt	nt	nt	nt	nt
CCOC(=O)CNC(=O)CSc1nc(-c2ccccc2)ns1	0	-15	-3	-4	62*	14	27	17	3
Cc1cc(C)c(/C=N/NC(=O)c2nnn(-c3nonc3N)c2COc2ccc(F)cc2)c(C)c1	3	1	26*	-3	55	36	16	16	-8
Cc1nc2ccccc2n1CC(=O)NC(C)C1CC2CCC1C2 (stereo not drawn)	25	-11	-1	30	60*	-7	54*	15	15
COc1ccc(N2CCN(C(=O)COC(=O)c3c(-c4ccccc4)noc3C)CC2)cc1	-3	-5	2	1	65*	-10	16	-1	7
COc1ccccc1Cn1c(=O)c2ccccc2n2c(SCc3csc(C)n3)nnc12	1	-6	-1	11	2	15	nt	nt	nt
O=C(CSCCc1ccccn1)Nc1ccccn1	-8	3	-4	-2	96*	0	8	25	-6
COc1cc(/C=C/C(=O)OCC(=O)NCC(=O)Nc2cccc(C)c2C)ccc1OC(F)F	7	-4	-1	0	5	19	nt	nt	nt
COC(=O)c1ccc(NC(=O)CNC(=O)C2CCCCC2)cc1	0	1	1	-5	94*	12	5	-4	-11
O=C(Nc1ccc2oc(-c3ccncc3)nc2c1)c1ccccc1	1	7	-7	0	85*	-13	21	1	-25
CC(=O)NCCNc1nc2cc(-c3ccccc3CO)sc2c(=O)n1C	0	nt	nt	nt	nt	nt	nt	nt	nt
O=C(N=Nc1c(O)[nH]c2ccc(Br)cc12)c1ccccc1-n1cccc1	-1	80*	-3	34	57*	44	32	34*	-59
CCOC(=O)C1=C(C)N(C[C@@H]2CC[C@@H](Cc3ccc(-c4ccccc4)cc3)O2)C(=O)NC1C1CC1 (stereo partly drawn)	0	nt	3	nt	9	24	nt	nt	nt
CC1(C)OC2OC3C(CNCCO)OC(c4ccccc4)OC3C2O1 (stereo not drawn)	-1	nt	-1	nt	-2	nt	nt	nt	nt
CCOC(=O)Nc1ccc2c(c1)N(C(=O)CN1CCN(C)CC1)c1ccccc1CC2	-1	-2	2	-4	51	7	23	19	-6
